Data reported in PubChem BioAssay (NCI).
The panel holds about 79,000 compounds, 15% with a hit somewhere; the sample as a whole holds those more often. Active and inactive are the calls of the source. Cut-off read from the data, not from the text of the source: active = growth inhibition above about 70%; inactive = the rest.

What was measured:
[1] = NCI Yeast Anticancer Drug Screen. Data for the wt2 strain (AID 169); settings: S. cerevisiae wt2 strain growth inhibition, hits give high values
Summary of the method: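 Yeast cells were exposed to test compounds, and growth inhibition was measured relative to vehicle-treated controls.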

[2] = NCI Yeast Anticancer Drug Screen. Data for the mlh1 strain (AID 171);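 note: 0% = growth of vehicle-treated control cultures of the same strain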; settings: S. cerevisiae mlh1 strain growth inhibition, hits give high values
Summary of the method: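 Yeast carrying a defined genetic alteration in DNA damage repair or cell cycle control were exposed to test compounds. Growth inhibition was measured relative to vehicle-treated controls.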

[3] = NCI Yeast Anticancer Drug Screen. Data for the sgs1 strain (AID 173);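 note: 0% = growth of vehicle-only control cultures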; settings: S. cerevisiae sgs1 mutant, hits give high values
Summary of the method: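 Yeast mutant strains carrying defined defects in DNA damage repair or cell cycle control were exposed to test compounds. Growth inhibition was scored against vehicle-treated controls.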

[4] = NCI Yeast Anticancer Drug Screen. Data for the mlh1 rad18 strain (AID 175); settings: S. cerevisiae mlh1 rad18 strain growth inhibition, hits give high values
Summary of the method: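 Growth inhibition of the yeast strain was measured after compound exposure and expressed relative to vehicle-treated controls. The strain carries defined defects in DNA damage repair.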

[5] = NCI Yeast Anticancer Drug Screen. Data for the rad18 strain (AID 177); settings: S. cerevisiae rad18 mutant growth inhibition, hits give high values
Summary of the method: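 Yeast carrying a defined DNA damage repair alteration were exposed to compounds. Growth inhibition was expressed relative to vehicle-treated controls.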

[6] = NCI Yeast Anticancer Drug Screen. Data for the rad52 strain (AID 147);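 note: 0% = growth of vehicle-treated control cultures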; settings: S. cerevisiae rad52 mutant growth inhibition, hits give high values
Summary of the method: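 Yeast strain carrying a DNA damage repair alteration was exposed to test compounds. Growth inhibition was measured relative to vehicle-treated controls.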

[7] = NCI Yeast Anticancer Drug Screen. Data for the wt1 strain (AID 149);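 note: 0% = growth of vehicle-treated wt1 cultures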; settings: S. cerevisiae wt1 strain (SPY 50644) growth inhibition, hits give high values
Summary of the method: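 Each compound is tested on wt1 yeast and the loss of growth versus vehicle gives the inhibition value.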

[8] = NCI Yeast Anticancer Drug Screen. Data for the rad50EPP+ strain (AID 151);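 note: 0% = growth of vehicle-treated control cultures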; settings: S. cerevisiae rad50 mutant strain, hits give high values
Summary of the method: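 Yeast strain carrying rad50 alteration (rad50EPP+) exposed to compounds; growth inhibition measured relative to vehicle-treated controls.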

[9] = NCI Yeast Anticancer Drug Screen. Data for the mgt1 strain (AID 153); settings: S. cerevisiae mgt1 mutant growth inhibition, hits give high values
Summary of the method: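 Yeast mgt1 strain (DNA repair/cell-cycle alteration panel) exposed to compounds; growth inhibition measured relative to vehicle-treated controls.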

[10] = NCI Yeast Anticancer Drug Screen. Data for the rad50 strain (AID 155);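 note: 0% = growth of vehicle-only cultures of the same strain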; settings: S. cerevisiae rad50 strain growth inhibition, hits give high values
Summary of the method: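 Vehicle-treated cultures provide the reference for the growth inhibition reported for compound-exposed, repair-deficient yeast.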

[11] = NCI Yeast Anticancer Drug Screen. Data for the mec2-1 strain (AID 157); settings: S. cerevisiae mec2-1 strain, hits give high values
Summary of the method: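 mec2-1 yeast strain, carrying an alteration in DNA damage repair or cell cycle control, was exposed to compounds; growth inhibition was measured relative to vehicle-treated controls.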

[12] = NCI Yeast Anticancer Drug Screen. Data for the rad14 strain (AID 159);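 note: 0% = growth of vehicle-treated control cultures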; settings: S. cerevisiae rad14 strain growth inhibition, hits give high values
Summary of the method: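 Inhibition of growth is reported for a repair-deficient yeast mutant following compound treatment, calculated relative to cultures that received vehicle.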

[13] = NCI Yeast Anticancer Drug Screen. Data for the sgs1 mgt1 strain (AID 161);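 note: 0% = growth of cultures given vehicle only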; settings: S. cerevisiae sgs1 mgt1 strain, hits give high values
Summary of the method: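 Growth of a repair-deficient yeast mutant was monitored after compound treatment and expressed as inhibition relative to vehicle-treated cultures.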

[14] = NCI Yeast Anticancer Drug Screen. Data for the CLN2oe strain (AID 163);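 note: 0% = growth of vehicle-only control cultures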; settings: S. cerevisiae CLN2oe strain, hits give high values
Summary of the method: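 Yeast cells carrying a defined cell-cycle control alteration were exposed to test compounds. Growth inhibition was scored against vehicle-treated control cultures.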

[15] = NCI Yeast Anticancer Drug Screen. Data for the cln2 rad14 strain (AID 165);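 note: 0% = growth equal to vehicle treated cultures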; settings: S. cerevisiae cln2 rad14 strain, hits give high values
Summary of the method: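 Yeast carrying cln2 and rad14 alterations (cell cycle control and DNA damage repair) were exposed to compounds. Growth inhibition was measured against vehicle-treated controls.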

[16] = NCI Yeast Anticancer Drug Screen. Data for the bub3 strain (AID 167); settings: S. cerevisiae bub3 mutant strain, hits give high values
Summary of the method: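 Mutant yeast screening strain plus compound; vehicle-treated cultures serve as the 0% inhibition reference.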

[17] = at 5.0 µM (retest, dose inferred, filed as 0.5)
[18] = at 50.0 µM (retest, dose inferred, filed as 5.0)

Measured: growth inhibition

N#C/C(=C1C=C(Br)/C(=N\O)C=C\1Cl)c1cccc2ccccc12
inactive: [2]; at 1.2 µM -37% | [2]; at 3.7 µM -11% | [2]; at 11.0 µM 58% | [3]; at 1.2 µM 15% | [3]; at 3.7 µM 18% | [5]; at 1.2 µM 0% | [5]; at 3.7 µM 12%
active: [1]; at 33.0 µM 90% | [1]; at 100.0 µM 97% | [2]; at 33.0 µM 79% | [2]; at 100.0 µM 94% | [3]; at 11.0 µM 82% | [3]; at 33.0 µM 92% | [3]; at 100.0 µM 95% | [4]; [17] 100% | [4]; [18] 98% | [4]; at 50.0 µM 89.3% | [5]; at 11.0 µM 91% | [5]; at 33.0 µM 89% | [5]; at 100.0 µM 95%

CC1=CCC(C(C)(C)c2ccc(O)cc2)CC1 (stereo not given)
inactive: [6]; at 1.2 µM 4% | [6]; at 3.7 µM -12% | [6]; at 11.0 µM -11% | [7]; at 1.2 µM -16% | [7]; at 3.7 µM -18% | [7]; at 11.0 µM -39% | [8]; at 1.2 µM -10% | [8]; at 3.7 µM -4% | [8]; at 11.0 µM -25% | [8]; at 33.0 µM 27% | [9]; at 1.2 µM 35% | [9]; at 3.7 µM 10% | [9]; at 11.0 µM -23% | [10]; at 1.2 µM -6% | [10]; at 3.7 µM -8% | [10]; [17] 35% | [10]; at 11.0 µM -26% | [10]; [18] 65% | [11]; at 1.2 µM -20% | [11]; at 3.7 µM -19% | [11]; [17] 52% | [11]; at 11.0 µM -40% | [12]; at 1.2 µM -8% | [12]; at 3.7 µM -18% | [12]; at 11.0 µM -39% | [13]; [17] 7% | [14]; at 1.2 µM 15% | [14]; at 3.7 µM 19% | [14]; at 11.0 µM -17% | [15]; [17] 37% | [16]; at 1.2 µM 7% | [16]; at 3.7 µM 4% | [16]; [17] 39% | [16]; at 11.0 µM -4% | [1]; at 1.2 µM -41% | [1]; at 3.7 µM -24% | [1]; at 11.0 µM -44% | [2]; at 1.2 µM 10% | [2]; at 3.7 µM 9% | [2]; at 11.0 µM -10% | [3]; at 1.2 µM 2% | [3]; at 3.7 µM -17% | [3]; at 11.0 µM -28% | [4]; [17] 32% | [4]; [18] 63% | [5]; at 1.2 µM -6% | [5]; at 3.7 µM -7% | [5]; at 11.0 µM -5%
active: [6]; at 33.0 µM 96% | [6]; at 100.0 µM 97% | [7]; at 33.0 µM 97% | [7]; at 100.0 µM 98% | [8]; at 100.0 µM 78% | [9]; at 33.0 µM 97% | [9]; at 100.0 µM 97% | [10]; at 33.0 µM 96% | [10]; at 50.0 µM 91.8% | [10]; at 100.0 µM 97% | [11]; at 33.0 µM 93% | [11]; [18] 73% | [11]; at 50.0 µM 93.5% | [11]; at 100.0 µM 98% | [12]; at 33.0 µM 97% | [12]; at 100.0 µM 98% | [13]; [18] 97% | [14]; at 33.0 µM 97% | [14]; at 100.0 µM 97% | [15]; [18] 98% | [16]; at 33.0 µM 96% | [16]; [18] 97% | [16]; at 100.0 µM 97% | [1]; at 33.0 µM 93% | [1]; at 100.0 µM 97% | [2]; at 33.0 µM 96% | [2]; at 100.0 µM 98% | [3]; at 33.0 µM 96% | [3]; at 100.0 µM 97% | [4]; at 50.0 µM 91.8% | [5]; at 33.0 µM 96% | [5]; at 100.0 µM 97%

S=c1[nH]nc(-c2ccc(Cl)cc2)s1
active: [6]; at 33.0 µM 93% | [6]; at 100.0 µM 97% | [7]; at 33.0 µM 78% | [7]; at 100.0 µM 96% | [8]; at 100.0 µM 81% | [9]; at 33.0 µM 83% | [9]; at 100.0 µM 97% | [10]; [17] 73% | [10]; at 33.0 µM 90% | [10]; [18] 99% | [10]; at 50.0 µM 87.2% | [10]; at 100.0 µM 95% | [11]; [17] 72% | [11]; at 33.0 µM 71% | [11]; [18] 99% | [11]; at 50.0 µM 87.8% | [11]; at 100.0 µM 96% | [12]; at 33.0 µM 92% | [12]; at 100.0 µM 97% | [13]; [18] 97% | [14]; at 100.0 µM 95% | [15]; [18] 97% | [16]; at 33.0 µM 81% | [16]; [18] 96% | [16]; at 100.0 µM 96% | [1]; at 100.0 µM 96% | [2]; at 100.0 µM 96% | [3]; at 100.0 µM 94% | [4]; [17] 80% | [4]; [18] 99% | [4]; at 50.0 µM 86% | [5]; at 33.0 µM 92% | [5]; at 100.0 µM 96%
inactive: [6]; at 1.2 µM 16% | [6]; at 3.7 µM 7% | [6]; at 11.0 µM 23% | [7]; at 1.2 µM -18% | [7]; at 3.7 µM -21% | [7]; at 11.0 µM -25% | [8]; at 1.2 µM -1% | [8]; at 3.7 µM -1% | [8]; at 11.0 µM -9% | [8]; at 33.0 µM 31% | [9]; at 1.2 µM 8% | [9]; at 3.7 µM 11% | [9]; at 11.0 µM 12% | [10]; at 1.2 µM -6% | [10]; at 3.7 µM -7% | [10]; at 11.0 µM 21% | [11]; at 1.2 µM 1% | [11]; at 3.7 µM 12% | [11]; at 11.0 µM -15% | [12]; at 1.2 µM -24% | [12]; at 3.7 µM -18% | [12]; at 11.0 µM -16% | [13]; [17] -8% | [14]; at 1.2 µM 6% | [14]; at 3.7 µM 12% | [14]; at 11.0 µM -10% | [14]; at 33.0 µM 55% | [15]; [17] 52% | [16]; at 1.2 µM 23% | [16]; at 3.7 µM 24% | [16]; [17] 27% | [16]; at 11.0 µM 16% | [1]; at 1.2 µM -28% | [1]; at 3.7 µM -21% | [1]; at 11.0 µM -28% | [1]; at 33.0 µM 69% | [2]; at 1.2 µM -16% | [2]; at 3.7 µM -17% | [2]; at 11.0 µM -8% | [2]; at 33.0 µM 67% | [3]; at 1.2 µM -13% | [3]; at 3.7 µM -13% | [3]; at 11.0 µM -16% | [3]; at 33.0 µM 64% | [5]; at 1.2 µM -15% | [5]; at 3.7 µM -6% | [5]; at 11.0 µM 21%
